# Screening data from PubChem BioAssay.
# CYP2C9 inh = blocks human cytochrome P450 2C9. P11712. CYP2C9 Supersomes, luciferin-H conversion, luminescence. inhibition, % at 5 µM. 96,000 compounds, 20% hits. AID 777;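 active means blocking of liver enzyme CYP2C9 beyond about 50% at 5 µM, limit read from the data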
# D1 mod = allosterically modulates the human D1 dopamine receptor; P21728; HEK293 D1, CRE-luciferase, dopamine EC30 potentiation; actives deviate in either direction; B-score at 10 µM; 58,000 compounds, 5.9% hits; AID 641;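 active means luminescence count or its row- and column-corrected plate score outside the 99.7% band of the plate's sample wells, on either side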
# Target sequence (P21728 whole entry, looked up): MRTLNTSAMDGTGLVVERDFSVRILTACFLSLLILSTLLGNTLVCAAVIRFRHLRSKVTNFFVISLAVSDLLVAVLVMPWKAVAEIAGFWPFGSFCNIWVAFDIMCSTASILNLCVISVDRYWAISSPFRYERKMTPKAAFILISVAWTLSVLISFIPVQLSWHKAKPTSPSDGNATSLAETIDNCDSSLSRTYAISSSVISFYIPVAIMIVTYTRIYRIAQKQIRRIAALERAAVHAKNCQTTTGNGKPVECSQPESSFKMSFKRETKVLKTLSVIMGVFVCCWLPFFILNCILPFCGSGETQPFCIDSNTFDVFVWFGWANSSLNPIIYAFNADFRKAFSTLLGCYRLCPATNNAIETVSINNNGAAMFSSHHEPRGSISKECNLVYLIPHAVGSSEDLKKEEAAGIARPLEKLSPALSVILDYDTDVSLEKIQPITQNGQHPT
# DAT uptake mod = human DAT dopamine uptake with cocaine, either direction. Q01959. 110,000 compounds, 1.3% hits. B-score at 10 µM. LLC-PK1 hDAT cells, [14C]-dopamine uptake with cocaine IC80; actives deviate in either direction;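 active means Z score or B-score, a plate-position-corrected score, falls beyond the plate's 99.7% confidence bounds, in either direction; inactive means both scores lie inside the 99.7% bounds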
# CYP2C19 activ = activators of human cytochrome P450 2C19 | P33261 | recombinant CYP2C19, luciferin-H EGE luminescence; hits give high values; 0 = fully inhibited enzyme, 1 = untreated enzyme | activation factor at 5 µM | 96,000 tested, under 10 active;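 active means activation factor of at least 2 at 5 µM in the primary screen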
# CYP2C19 inh = inhibitors of human CYP2C19. inhibition, % at 5 µM. CYP2C19 Supersomes, luciferin-H EGE luminescence, 30 min. P33261. 96,000 compounds, 21% hits;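 active means CYP2C19 inhibition above a set limit at 5 µM in the primary screen, cut at about 50% in these data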
# CYP2C9 activ = increases human cytochrome P450 2C9 activity. 96,000 compounds, 1.4% hits. AID 1024. P11712. recombinant CYP2C9, luciferin-H conversion, luminescence; hits give high values; factor 1 = untreated enzyme, 0 = blocked. activation factor at 5 µM;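 active means activation factor of 2 or more for CYP2C9 at a 5 µM dose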
# D1 mod confirm = confirmation of human D1 dopamine receptor allosteric modulators; shares compounds with D1 mod; HEK293 D1 CRE-luciferase, dopamine EC30 potentiation; hits give high values; luminescence at 10 µM; 2,200 compounds, 88% hits; AID 642;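 active means luminescence in either of two replicates above the same-plate mean plus 3 SD of the low-dose dopamine control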
# D1 no dopamine = activates D1 CRE-luciferase signal without dopamine present; shares compounds with D1 mod; HEK293 D1 CRE-luciferase, luminescence, no dopamine; hits give high values; luminescence at 10 µM; 1,900 compounds, 0.8% hits; AID 646; in the data active means luminescence above about 3900
# Isoprot counter = counter-screen for D1 modulators: isoproterenol response in HEK293 cells; AID 647; shares compounds with D1 mod; calls only at 10 µM; HEK293 D1 CRE-luciferase, isoproterenol EC30 counter-screen; 2,200 compounds, 63% hits;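 active means luminescence in either replicate above plate mean of wells with a partly effective reference agonist dose plus 3 SD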;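 further: isoproterenol raises cAMP through native beta-adrenoceptor Gs so signal bypasses D1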
# Numbers stand for hits; i = inactive; nt = no result shown; + = active, no number. The list is not random: actives were taken first. Their share in the collection is about 28%.
SMILES,CYP2C9 inh,D1 mod,DAT uptake mod,CYP2C19 activ,CYP2C19 inh,CYP2C9 activ,D1 mod confirm,D1 no dopamine,Isoprot counter
CCC(=O)N1CCN(c2nc3ccccc3s2)CC1,i,nt,i,i,i,i,nt,nt,nt
N#Cc1nc(-c2cccs2)oc1NCCc1ccccc1,68,12,i,i,i,i,14100,i,+
COCCSc1ccccc1C(=O)NCc1ccc(S(N)(=O)=O)cc1,i,nt,i,i,i,i,nt,nt,nt
O=C(c1ccccn1)N(Cc1ccco1)C1(C(=O)NC2CCCC2)CCCCC1,i,nt,i,i,i,i,nt,nt,nt
Cc1c(C(=O)NCc2ccccc2)oc2ccc(S(=O)(=O)N3CCCC3)cc12,i,11,i,i,i,i,21124,i,+
CS(=O)(=O)N1CCN(c2ccccc2NC(=O)c2cccnc2)CC1,i,i,i,i,i,i,nt,nt,nt
CCOc1ccccc1C(=O)n1nc(C)cc1C,i,nt,i,i,i,i,nt,nt,nt
COc1ccc(CNC(=O)c2ccc(N3CCC4(CC3)CC(c3ccc(Cl)cc3)=NO4)c(N)c2)cc1,nt,nt,i,nt,nt,nt,nt,nt,nt
CCOC(=O)N1CCC(N2Cc3cccc(C(=O)NCc4ccccc4OC)c3C2=O)CC1,nt,4.9,i,nt,nt,nt,i,i,i
COc1ccc(C(=O)COC(=O)CCN=C2NS(=O)(=O)c3ccccc32)cc1OC,i,4.6,i,i,74,i,13264,i,+
CCOC(=O)C1CCCN(S(=O)(=O)Cc2ccccc2)C1 (stereo unspecified),i,i,i,i,i,i,nt,nt,nt
[O-]/[N+](=C\c1ccncc1)c1ccccc1,i,i,nt,i,i,i,nt,nt,nt
Nc1nc2n(n1)C(c1cccc(Cl)c1)CC(c1ccc(F)cc1)N2 (stereo unspecified),i,13,i,i,89,i,13312,nt,+
N#Cc1nc(-c2ccco2)oc1NCCc1ccccc1,75,5.5,i,i,96,i,13580,i,+
COC(=O)c1[nH]c2cc(OC)ccc2c1N,i,i,i,i,i,i,nt,nt,nt
CC1CCN(S(=O)(=O)c2ccc(C(=O)NCc3ccc4c(c3)OCO4)cc2)CC1,i,nt,i,i,i,i,nt,nt,nt
Cc1cc2c(cc(C(=O)OCC(=O)NCc3cccs3)n2C(C)C)o1,64.8,10.5,i,i,50.0,i,7700,i,+
CCc1nc(N)c(C#N)c(-c2ccncc2)c1C,73,4.4,i,i,100,i,15468,i,i
COC(=O)c1ccc(NC(=O)C2CC2)o1,i,nt,i,i,i,i,nt,nt,nt
N#Cc1c(SCC(N)=O)nsc1SCc1ccccc1Cl,i,5.6,i,i,i,i,5884,nt,+
CCCCCCCCc1nc(=S)[nH][nH]1,nt,nt,i,nt,nt,nt,nt,nt,nt
COC(=O)c1c(NC(=O)c2ccc(C)o2)sc2c1CCCCC2,i,i,i,i,i,i,nt,nt,nt
CCC(C)(C(=O)NC1CCCC1)N(Cc1ccco1)C(=O)c1ccc2c(c1)OCO2 (stereo unspecified),i,4.9,i,i,i,i,i,i,i
COc1cccc(Oc2cnc(N)nc2-c2ccc(OC)cc2O)c1,79,15,i,i,76,i,22464,i,+
CSc1oc(-c2ccco2)nc1S(=O)(=O)c1ccc(F)cc1,nt,3.43,i,nt,nt,nt,11924,i,i
SMILES,CYP2C9 inh,D1 mod,DAT uptake mod,CYP2C19 activ,CYP2C19 inh,CYP2C9 activ,D1 mod confirm,D1 no dopamine,Isoprot counter
CCCCCCOC(=O)c1ccccc1NC(=O)/C=C/C(=O)O,i,nt,i,i,i,i,nt,nt,nt
COC(=O)[C@@](C)(O)C1(C(=O)SC(C)(C)C)CC1,nt,nt,i,nt,nt,nt,nt,nt,nt
O=C(Nc1nnc(CCN2CCOCC2)s1)C1CCCCC1,i,i,i,i,i,i,nt,nt,nt
COc1cc(-c2nc(S(=O)(=O)c3ccc(C)cc3)c(N3CCOCC3)o2)cc(OC)c1OC,51.4,5.43,nt,i,i,i,8652,i,+
Cc1cc(Br)c(S(=O)(=O)NCCN2CCOCC2)cc1C,i,i,i,i,i,i,nt,nt,nt
NS(=O)(=O)c1ccc(CCNC(=O)C2CCCCN2S(=O)(=O)c2ccccc2)cc1 (stereo unspecified),66,3.5,i,i,i,i,i,i,i
Cc1nc(N2CCCCC2)c2sc(=S)n(C)c2n1,i,8.2,i,i,i,i,12412,27240,+
C=CCn1c(SCc2nc3c(c(=O)[nH]c(=O)n3CCCC)n2CCC)nnc1-c1ccccc1,84,3.8,i,i,i,i,9252,i,i
CCOc1cc(C2CC(=O)Nc3cc(C)c(C)cc32)ccc1O (stereo unspecified),83.8,21.1,i,i,86.9,i,17484,nt,+
Cc1cc2sc(C(=O)O)c(C)c2s1,nt,nt,i,nt,nt,nt,nt,nt,nt
O=C(OCCOCCN=C1NS(=O)(=O)c2ccccc21)C1CC(=O)N(c2ccccc2)C1 (stereo unspecified),i,nt,i,i,i,i,nt,nt,nt
CCOC(=O)c1cc2c(=O)n3ccccc3nc2n(CCCOC)c1=NC(=O)c1cccnc1,nt,3.76,nt,nt,nt,nt,9344,i,i
COCCCNc1nc2ccccc2nc1NS(=O)(=O)c1cccs1,94.0,2.78,i,i,i,i,10820,i,i
CSCCC(NS(=O)(=O)c1ccc(Cl)cc1)C(=O)OCC(=O)NC1CC1 (stereo unspecified),i,nt,i,i,i,i,nt,nt,nt
Cc1nc(SCc2ccc([N+](=O)[O-])cc2)nc2ccccc12,i,nt,i,i,i,i,nt,nt,nt
c1ccc(-c2nnc3sc(CN4CCc5ccccc54)cn23)cc1,nt,2.61,i,nt,nt,nt,15088,i,i
CCCCCc1c(C)nc(N2CCOCC2)[nH]c1=O,i,i,i,i,i,i,nt,nt,nt
O=S(=O)(c1ccc(F)cc1)n1ccc(-c2cccc(OCc3ccc(Cl)cc3Cl)c2)n1,i,nt,i,i,i,i,nt,nt,nt
COc1ccc(C(=O)N(c2ccccc2)C2C=CS(=O)(=O)C2)cc1 (stereo unspecified),i,nt,i,i,i,i,nt,nt,nt
O=c1[nH]c(SCc2ccccc2Cl)nc2c1cnn2-c1ccccc1,i,7.56,i,i,i,i,i,nt,+
CCc1cccc2c1NC(=O)[C@]21[C@@H]2C(=O)N(Cc3ccccc3)C(=O)[C@@H]2[C@@H]2CCCN21,i,i,i,i,i,i,nt,nt,nt
O=C(CC1COc2ccccc2O1)Nc1ccccn1 (stereo unspecified),i,i,i,i,i,i,nt,nt,nt
